Source: PubChem (Broad Institute)
The list is a sample of the results.
aSyn UTR act – Activators via SNCA 5'UTR binding, MLPCN; alpha-synuclein 5'UTR reporter, activators screen; activity score, % (tested at 7.5 µM), hits read low; 7.1% of 300,000 active; AID 1814, 2009; in the data active = activity score below about -60%
Hits are given with their value; - = inactive.

SMILES	aSyn UTR act
CCCOc1cccc(-c2nc3ccccc3c(=O)o2)c1	-95
CC(C)(O)c1cc(=O)sc2nc3ccccc3n12	-103
Cc1cc(C)c(S(=O)(=O)Nc2cc(SCC(=O)O)c(O)c3ccccc23)cc1C	-
CS(=O)(=O)c1ccccc1COC(=O)Nc1ccc(Cl)cc1	-70
COc1cccc(N/C=C/c2onc(C)c2[N+](=O)[O-])c1	-151
Cc1ccc(/C=C2\CCC(C3CCCC3)C2=O)cc1 (stereo not given)	-105.1
CCN=C1S/C(=C\c2ccc(Sc3ccc(Cl)cc3)o2)C(=O)N1CC	-
O=S(=O)(Nc1ccc2c(c1)OCCO2)c1cccs1	-91
CC(=O)OCC1OC(n2cc(F)c(=O)[nH]c2=O)C(OC(C)=O)C1OC(C)=O (stereo not given)	-180.8
COc1ccc2oc(-c3ccco3)cc(=O)c2c1	-128.9
CC(=O)Nc1cnc(NC(=O)c2cccc(F)c2)cc1C	-148
COC(=O)c1ccc(COc2ccc3c(c2)CCC3)o1	-130.2
Clc1ccc(/C=C/c2nc3ccccc3[nH]2)cc1	-
CCN(CC)CCCNC(=O)CCC(=O)Nc1ccc2nc(N3CCC(C)CC3)cc(C)c2c1	-61.6
COc1ccc2cc(C(=O)C3CCCN(C(=O)CCc4cnn(C)c4)C3)ccc2c1 (stereo not given)	-82.4
O=C(/C=C/c1ccc(Cl)c(Cl)c1)N1CCc2ccccc21	-241
Cc1cc(C)c2c3c(sc2n1)C(c1cccc(F)c1)C(C#N)=C(N)O3 (stereo not given)	-76
COc1cc2ccccc2cc1C(=O)Nc1ccccc1Cl	-139
COc1ccc(Cl)cc1NC(=O)c1cnc2n(c1=O)CCS2	-78
CC1CC(C)CN(c2ncnc3c2cnn3-c2ccc(Cl)cc2)C1 (stereo not given)	-99.0
C=CCSc1n[nH]c(-c2ccc(OCCC)cc2)n1	-164
CCc1ccc(NC(=O)C(=O)NCC2CCCO2)cc1 (stereo not given)	-136.7
Cc1cccc(CSc2ccc(-c3ccco3)nn2)c1	-173.5
Cc1cc(C(=O)O)ccc1N/C=C1\CCCC(C)C1=O (stereo not given)	-131
CCOc1cc(/C=N/NC(N)=S)cc(Br)c1OCc1ccccc1C	-74
SMILES	aSyn UTR act
O=C(CCc1ccccc1)Nc1ccccc1[N+](=O)[O-]	-82.8
CCc1nnc(NC(=O)Nc2ccc(Cl)cc2)s1	-66
COc1ccc(NC(=O)c2ccc3ccccc3c2OC)cc1	-215
O=C(N/N=C/c1ccc(-c2ccccc2[N+](=O)[O-])o1)[C@H]1C[C@@H]1c1ccccc1	-79
COc1ccccc1/C=C/C=N/Nc1cccc(C(=O)O)c1	-119
CN(C)CCN(C(=O)c1ccc2ccccc2c1)c1nc2cc3c(cc2s1)OCCO3	-74.5
CC(=O)Nc1cccc(NC(=S)Nc2cccc3ccccc23)c1	-116
COc1c(C)cccc1C(=O)Nc1ccc(CN2CCOCC2)cc1	-108.7
Cc1ccccc1Nc1nnc(SCC2CCCCO2)s1 (stereo not given)	-85
O=C(/C=C/c1ccccc1)c1ccccc1	-105
N#CC1=C2C=Cc3ccccc3N2CCCC1=O	-74
CCOC(=O)Cc1cc(=O)[nH]c(Nc2nc3ccccc3o2)n1	-83
O=C(COC(=O)C1CC1)Nc1ccc(N=Nc2ccccc2)cc1	-118.9
NC(=O)c1ccc(-n2nnnc2Oc2ccccc2C(=O)N2CCOCC2)cc1	-108
O=C(Nc1ccc(N2CCOCC2)cc1)NC1CCCCC1	-78
O=C(NCCCC1CCCC1)C1CCC(=O)N(Cc2cccc(F)c2)C1 (stereo not given)	-161.5
c1ccc2c(c1)oc1c(NCC3CCCO3)ncnc12 (stereo not given)	-178.5
Cc1cc(C(=O)COc2ncnc3sccc23)c(C)n1C1CC1	-78.6
N/C(=N\OC(=O)c1cc([N+](=O)[O-])ccc1Cl)c1cccnc1	-
Cc1cccc2nc(CSc3nc4ccccc4o3)cn12	-88.8
O=c1cc(-c2ccccc2)oc2cc(O)cc(O)c12	-171
O=c1cc(N2CCN(c3ccc(F)cc3)CC2)[nH]c(=O)n1C1CCCCC1	-107.3
Cc1ccc(C(=O)Nc2ccc(C(F)(F)F)n(C)c2=O)cc1	-145
CCCCN1CCc2c([nH]c3c(C)cccc23)C1=O	-150
O=C(Nc1nc(-c2cc3ccccc3o2)cs1)c1ccc(S(=O)(=O)N2CCCC2)cc1	-67.6
SMILES	aSyn UTR act
CCOC(=O)c1c(C)[nH]c(C(=O)OCc2ccccc2)c1C	-165.4
CCc1ccc(NC(=O)c2ccc3nc(N)sc3c2)cc1	-131
Cn1c(-c2ccccc2)cnc1SCC(=O)N1CCCCC1	-
Cc1oc(-c2ccc(-c3ccccc3)cc2)nc1CN(CCO)C(C)C	-182
COc1ccc2cc(S(=O)(=O)c3ccccc3)c(=O)oc2c1	-75
COc1ccc(C(=O)CNc2ccccc2CO)cc1	-70
O=C(Nc1ccccc1)Nc1ccccn1	-126
CC1CCN(C(=S)Nc2ccc(SC(F)F)cc2)CC1	-142.6
Cc1ccc2nc(-c3ccc(NC(=S)NC(=O)CC(C)C)cc3)sc2c1	-178
COc1ccc(C(=O)/C(=C/c2cccs2)c2nc3ccccc3o2)cc1	-136
COc1ccccc1C(=O)NC(=S)N1CCCc2ccccc21	-167.0
CC(/C=N\NC(=O)CN1CCN(Cc2ccccc2)CC1)=C\c1ccco1	-94
